In the supplement of paper PMC10941209:
Values without a mark were called inactive.

system: Toxoplasma gondii RH 2F1 tachyzoites (intracellular in HFF); test: parasite survival relative to DMSO control; higher = less antiparasitic activity, active = 20 or less; details: 1 µM; 72 h
Experimental: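 Primary single-dose screen of the MMV Pandemic Response Box at 1 uM against T. gondii RH-2F1 (beta-galactosidase) tachyzoites in HFF cells, 72 h at 37 C. Parasite growth read by CPRG absorbance at 570 nm and normalised to DMSO-treated infected controls (% survival); pyrimethamine was the reference drug. The paper calls at least 80% inhibition a hit.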

Row | SMILES | parasite survival
1 | COc1ccc(C2=CC(c3c(F)cccc3Cl)n3ncnc3N2)cc1 (stereo not given) | 71.5%
2 | CCOC(=O)/C=C/[C@H](C[C@@H]1CCNC1=O)NC(=O)[C@H](CC)n1cccc(NC(=O)c2cc(C)on2)c1=O | 63.3%
3 | Cc1oncc1C(=O)Nc1ccc(C(F)(F)F)cc1 | 77.7%
4 | CC1CCc2c(N3CCC(O)CC3)c(F)cc3c(=O)c(C(=O)O)cn1c23 (stereo not given) | 51%
5 | Nc1ccc2oc(=O)ccc2c1I | 80.5%
6 | CONC(=N)c1ccc(-c2ccc(-c3ccc(C(=N)NOC)cc3)o2)cc1 | 49.7%
7 | CCC(C)NCC(O)Cn1c2ccc(Cl)cc2c2cc(Cl)ccc21 (stereo not given) | 26.8%
8 | COc1ccc2c(c1OC)C(=O)OC2C1c2c(cc3c(c2OC)OCO3)CCN1C (stereo not given) | 68.3%
9 | c1ccc(-c2nnc3c4ccccc4c(N4CCNCC4)nn23)cc1 | 11.3% (active)
10 | Cn1cc(NC(=O)c2cc(NC(=O)c3ccc(/C=C/c4cnc5ccccc5c4)cc3)cn2C)cc1C(=O)NCCN1CCOCC1 | 12.8% (active)
11 | O=C(CSc1nnc(Br)n1-c1ccc(C2CC2)c2ccccc12)Nc1ccc(C(=O)O)cc1Cl | 61%
12 | Cc1ccccc1NC(=O)Nc1cccc([N+](=O)[O-])c1 | 24.2%
13 | CCC[C@H](NC(=O)[C@@H]1[C@H]2CCC[C@H]2CN1C(=O)[C@@H](NC(=O)[C@@H](NC(=O)c1cnccn1)C1CCCCC1)C(C)(C)C)C(=O)C(=O)NC1CC1 | 46.8%
14 | C/C(=N\NC(=O)C1CC1c1ccccc1)c1ccc(NC(=O)c2ccco2)cc1 (stereo not given) | 47.3%
15 | O=[N+]([O-])c1cn(Cc2nc(O)nc(O)c2Br)cn1 | 58.1%
16 | CN(C)CCCNC(=O)c1ccc(-c2cc(O)c3ncccc3c2)cc1 | 81.2%
17 | C[C@@]1(O)[C@H](O)[C@@H](CO)O[C@H]1n1ccc2c(N)ncnc21 | 58.6%
18 | CCOc1noc2cc(OCCC3CCN(c4ccc(C)nn4)CC3)ccc12 | 45%
19 | NC(=O)c1nccn([C@@H]2O[C@H](CO)[C@@H](O)[C@H]2O)c1=O | 59.3%
20 | NC(=S)N/N=C/c1ncccc1N | 37.3%

Row | SMILES | parasite survival
21 | Nc1nc(O)c2ncn([C@@H]3O[C@H](CO)[C@@H](O)[C@H]3F)c2n1 | 75.9%
22 | CCc1cc(Nc2cc(=O)n(CCN3CCN(C(=O)c4ccccc4)CC3)c(=O)[nH]2)ccc1C | 26%
23 | Nc1cc(N)c2nc(-c3ccccc3)c(Nc3ccc(F)cc3)nc2c1 | 7.94% (active)
24 | O=c1[nH]c(=O)n(Cc2cccc(Oc3ccccc3)c2)cc1Nc1ccccc1 | 60.3%
25 | CC(C)Oc1cccc(NC(=O)c2ccccc2C(F)(F)F)c1 | 74.1%
26 | Cc1ncc([N+](=O)[O-])n1CC(C)O (stereo not given) | 48.2%
27 | O=C(CCCC(F)(F)F)N1CCC(c2nc(-c3nccs3)no2)CC1 | 68%
28 | C[C@H]1CC[C@]2(NC1)O[C@H]1C[C@H]3[C@@H]4CC[C@H]5C[C@@H](O)CC[C@]5(C)[C@H]4CC[C@]3(C)[C@H]1[C@@H]2C | 41.1%
29 | O=C(Nc1ncc(Cc2cccc3ccccc23)s1)C1CCCCC1 | 25.3%
30 | Nc1nc(C(F)(F)F)cc2c1[nH]c(=O)n2Cc1ccccc1 | 49.1%
31 | CCO/N=C/c1ccc(OCCCCN2CCN(c3ccncc3)C2=O)cc1 | 47.7%
32 | COc1cc(C(C(=O)NC2CCCCC2)N(C(=O)Cc2c[nH]c3ccccc23)c2ccc(C(C)C)cc2)cc(OC)c1OC (stereo not given) | 46.5%
33 | Cc1cc(-c2ccccc2)c(C(=O)C(=O)Nc2ccc(N3CCN(c4ncc(F)cn4)CC3)cc2)n1C | 9.71% (active)
34 | COc1cc(C)c2c(Oc3cccc(C(F)(F)F)c3)c(OC)cc(NC(C)CCCN)c2n1 (stereo not given) | 27.2%
35 | Cc1cc(C2CCCCC2)n(O)c(=O)c1 | 15.8% (active)
36 | O=C(NNC(=S)Nc1ccc(Cl)cc1)c1ccncc1 | 65%
37 | COc1ccc(OCc2ccc(COc3c(Cl)cccc3Cl)cc2)c(Cl)c1 | 72%
38 | Oc1cc(-c2cccc3ccccc23)[nH]n1 | 55.1%
39 | NC(=O)c1ccccc1NC(=O)c1ccc(C(=O)Nc2ccccc2C(N)=O)cc1 | 39.5%
40 | Cc1[nH]c2ccccc2c1CCNCc1ccc(/C=C/C(=O)NO)cc1 | 4.12% (active)
